According to PubChem BioAssay (NCATS):
Records with an inconclusive call do not appear. Where a call stands in place of a potency, no number is given. Active and inactive are the calls of the source. Unless noted, calls follow the shape of the dose curve; as a rule, active = well fitted curve in the direction sought with a large enough effect; inconclusive = small, poorly fitted or top-dose-only effect, or another doubt; inactive = no such curve, though single readings can be large; an effect the other way counts as inactive or inconclusive.

Key:
[1] = biological target: Alpha-galactosidase A (Homo sapiens) (UniProt P06280); experiment: Counterscreen for Glucocerebrosidase Inhibitors: qHTS Assay for Human alpha-Galactosidase at pH 4.5 (AID 992); conditions: purified enzyme, fluorogenic substrate; series mostly up to 76.9 µM
Sequence of Alpha-galactosidase A (Homo sapiens) (P06280 whole entry, looked up): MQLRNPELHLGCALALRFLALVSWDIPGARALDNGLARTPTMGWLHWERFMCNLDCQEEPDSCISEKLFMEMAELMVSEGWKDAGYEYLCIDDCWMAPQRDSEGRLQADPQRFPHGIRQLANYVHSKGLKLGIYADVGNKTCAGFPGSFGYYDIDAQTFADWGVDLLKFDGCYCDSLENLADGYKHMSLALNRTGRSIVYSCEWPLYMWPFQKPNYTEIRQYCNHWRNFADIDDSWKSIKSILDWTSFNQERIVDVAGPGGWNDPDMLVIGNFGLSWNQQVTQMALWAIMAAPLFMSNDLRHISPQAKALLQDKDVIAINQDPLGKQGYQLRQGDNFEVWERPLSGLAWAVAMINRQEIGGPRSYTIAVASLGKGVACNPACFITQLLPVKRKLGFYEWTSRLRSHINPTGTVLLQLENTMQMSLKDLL
Summary of the method: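 Concentration-response curves (0.7 nM to 77 uM final) were modeled with the Hill equation to give AC50. Reactions: 2 nM enzyme, 80 uM fluorogenic alpha-galactoside, pH 4.5 citric acid buffer, 20 min, room temperature.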

[2] = qHTS for differential inhibitors of proliferation of Plasmodium falciparum line 7G8 (AID 1815); conditions: Plasmodium falciparum 7G8 proliferation inhibition; series mostly up to 28.7 µM;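 also: parasite growth measured after three days of incubation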; also: potency is read from the fitted curve at half-maximal effect
[3] = qHTS for differential inhibitors of proliferation of Plasmodium falciparum line GB4 (AID 1816); conditions: Potency: Plasmodium falciparum GB4 proliferation inhibition; series mostly up to 28.7 µM;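 also: parasite growth measured after 72 h incubation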; also: potency is read from the fitted curve at half-maximal effect
[4] = biological target: DNA repair nuclease/redox regulator APEX1 (Homo sapiens) (UniProt P27695); experiment: qHTS Validation Assay for Inhibitors of the Human Apurinic/apyrimidinic Endonuclease 1 (APE1) (AID 1705; also: potency is read from the fitted curve at half-maximal effect;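 as to activity change, negative = inhibition: TAMRA fluorescence gain over two minutes as APE1 cuts a quenched THF abasic duplex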); conditions: purified APE1 endonuclease activity, fluorescence, titration; series mostly up to 57.1 µM
Sequence of DNA repair nuclease/redox regulator APEX1 (Homo sapiens) (P27695 whole entry, looked up): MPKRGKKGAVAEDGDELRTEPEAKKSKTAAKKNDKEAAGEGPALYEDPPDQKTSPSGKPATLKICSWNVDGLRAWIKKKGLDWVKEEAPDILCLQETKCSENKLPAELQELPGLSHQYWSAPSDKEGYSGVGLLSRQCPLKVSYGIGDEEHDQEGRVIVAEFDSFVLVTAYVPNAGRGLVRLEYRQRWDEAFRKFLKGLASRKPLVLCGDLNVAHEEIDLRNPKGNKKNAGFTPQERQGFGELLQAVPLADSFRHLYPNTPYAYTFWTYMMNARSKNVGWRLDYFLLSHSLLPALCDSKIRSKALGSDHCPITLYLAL
Summary of the method: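 Human APE1 was preincubated with compound for 15 min at room temperature, then 50 nM (final) THF-abasic double-stranded DNA substrate bearing 5'-TAMRA and 3'-BHQ-2 was added. Incision-driven fluorescence rise (ex 525/em 598 nm) was read kinetically.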

[5] = Counterscreen for APE1 Inhibitors: Fluorescent Dye Displacement Validation Assay (AID 1707); conditions: fluorescent dye displacement from DNA; series mostly up to 57.1 µM
Summary of the method: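 Assay buffer: Tris-HCl pH7.5 with 50mM NaCl, 2 mM MgCl2, 0.01% Tween-20. Dye 250 nM, duplex 50 nM final. Readout: decrease in ThO endpoint fluorescence, 480 nm excitation, 540 nm emission.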

[6] = biological target: Endonuclease 4 (Escherichia coli (strain K12)) (UniProt P0A6C1); experiment: Counterscreen for APE1 Inhibitors: qHTS Validation Assay for Inhibitors of Endonuclease IV (AID 1708); also: potency is read from the fitted curve at half-maximal effect; conditions: E. coli endonuclease IV, DNA cleavage fluorescence; series mostly up to 57.1 µM
Summary of the method: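 Cleavage of a quenched abasic-site DNA duplex (50 nM, 5'-TAMRA, 3'-BHQ-2) by 2 nM enzyme is followed as fluorescence increase. Compounds are preincubated with enzyme 15 min at room temperature before substrate addition.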

[7] = Cell Viability - LYMP2-010 (AID 981); conditions: LYMP2-010 lymphoblastoid cell viability, qHTS; series mostly up to 92.2 µM; also: nearly all actives have a fitted effect of over 55% in size
Summary of the method: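 Human lymphoblastoid LYMP2-010 cells (2500/well) were preincubated 5 hr at 37 C, then exposed to compounds for 24 hr at 37 C in complete medium. Intracellular ATP was measured by CellTiter-Glo luminescence after 30 min at room temperature; AC50 from Hill-fitted concentration-response.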

[8] = Cell Viability - LYMP2-012 (AID 982); conditions: LYMP2-012 lymphoblastoid cell viability qHTS; series mostly up to 92.2 µM;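 also: cellular ATP by luciferase luminescence where a drop means cytotoxicity; cells exposed to compound for one day before reading; nearly all actives have a fitted effect of over 55% in size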
[9] = Cell Viability - LYMP2-014 (AID 983); conditions: LYMP2-014 lymphoblastoid cells, viability qHTS; series mostly up to 92.2 µM; also: nearly all actives have a fitted effect of over 50% in size
Summary of the method: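 Human lymphoblastoid cells (2500/well) were pre-incubated 5 hr at 37 C, then exposed to compounds in complete medium for 24 hr at 37 C. Intracellular ATP was read by CellTiter-Glo luminescence after 30 min at room temperature; AC50 from Hill fits.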

[10] = Cell Viability - LYMP2-016 (AID 984); conditions: LYMP2-016 lymphoblastoid cell viability, qHTS; series mostly up to 92.2 µM; also: nearly all actives have a fitted effect of over 55% in size
Summary of the method: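 Human lymphoblastoid cells (LYMP2-016), 2500/well in complete medium, preincubated 5 hr at 37 C, then compound-treated 24 hr at 37 C. Intracellular ATP read by CellTiter-Glo luminescence after 30 min at room temperature; AC50 from Hill-equation concentration-response fits.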

[11] = Cell Viability - LYMP2-018 (AID 985); conditions: LYMP2-018 lymphoblastoid cells, viability (qHTS); series mostly up to 92.2 µM;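 also: compound exposure lasted 24 hr at 37 °C; nearly all actives have a fitted effect of over 50% in size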
Summary of the method: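 Human lymphoblastoid cells (2500/well) were pre-incubated 5 hr at 37 C, then exposed to compounds for 24 hr at 37 C in complete medium. Viability was read as intracellular ATP by CellTiter-Glo luminescence; AC50 values came from Hill-equation fits.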

[12] = Cell Viability - LYMP2-020 (AID 986); conditions: series mostly up to 92.2 µM; also: nearly all actives have a fitted effect of over 55% in size
Summary of the method: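 Human lymphoblastoid cells, 2500/well, were pre-incubated 5 hr at 37 C, then exposed to compounds for 24 hr at 37 C in complete medium. Intracellular ATP was read by CellTiter-Glo luminescence, and AC50 was derived by Hill fitting of concentration-response data.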

[13] = Cell Viability - LYMP2-022 (AID 987); conditions: LYMP2-022 lymphoblastoid cell viability; series mostly up to 92.2 µM; also: nearly all actives have a fitted effect of over 55% in size
Summary of the method: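 Human lymphoblastoid cells, 2500/well, preincubated 5 hr at 37 C, then exposed to compounds over a concentration range for 24 hr at 37 C in complete medium. Viability read as intracellular ATP by CellTiter-Glo luminescence after 30 min at room temperature; AC50 from Hill fits.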

[14] = Cell Viability - LYMP2-024 (AID 988); conditions: LYMP2-024 lymphoblastoid cell viability; series mostly up to 92.2 µM; also: nearly all actives have a fitted effect of over 60% in size
Summary of the method: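 Human lymphoblastoid cells (2500/well) in complete medium were preincubated 5 hr at 37 C, then exposed to compounds for 24 hr at 37 C. Intracellular ATP was read by CellTiter-Glo luminescence; AC50 from Hill-equation fits of concentration-response data.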

[15] = Cell Viability - LYMP2-026 (AID 989); conditions: LYMP2-026 lymphoblastoid cell viability, qHTS; series mostly up to 92.2 µM; also: nearly all actives have a fitted effect of over 50% in size
Summary of the method: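 Human lymphoblastoid cells (2500/well) in complete medium were preincubated 5 hr at 37 C, then exposed to compounds for 24 hr at 37 C. Cellular ATP was read by CellTiter-Glo luminescence; AC50 from Hill-equation fits of concentration-response data.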

[16] = Cell Viability - LYMP1-002 - Assay at 40 hr (AID 994); conditions: LYMP1-002 lymphoblastoid cell viability; series mostly up to 92.2 µM; also: nearly all actives have a fitted effect of over 60% in size
Summary of the method: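 Human lymphoblastoid cells, 2500/well in complete medium, were preincubated 5 hr at 37 C, then exposed to compounds for 40 hr at 37 C. Intracellular ATP was read by CellTiter-Glo luminescence after 30 min at room temperature; AC50 from Hill-equation fits.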

[17] = qHTS Assay for Lipid Storage Modulators (AID 1519; calls by dose curve); conditions: Drosophila S3 cells, BODIPY lipid droplet/cell ratio, laser cytometry, cells loaded with oleic acid; for activity change, negative = inhibition: at 57.5 µM (top of the series)
Summary of the method: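 Cells seeded at 5,000 per well were treated with compounds over a concentration series and loaded with oleic acid (400 uM, as added). Lipid droplet fluorescence (488 nm excitation, 500-530 nm channel) was read by laser-scanning cytometry and normalized to 20 uM Triacsin C.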

[18] = biological target: alpha-glucosidase (Oryza sativa, rice) (UniProt Q653V4); experiment: Counterscreen for Glucocerebrosidase Inhibitors: qHTS Assay for Rice alpha-Glucosidase at pH 5.0 (AID 997); conditions: rice alpha-glucosidase enzyme activity; series mostly up to 76.9 µM
Summary of the method: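 Rice alpha-glucosidase (4 nM final) with 400 uM 4-methylumbelliferyl-alpha-D-glucopyranoside in citrate buffer pH 5.0, 20 min at room temperature, stopped at pH 10; fluorescence 365/440 nm, compounds 0.7 nM–77 uM, AC50 from Hill fits.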

[19] = biological target: Alpha-galactosidase (Coffea arabica) (UniProt Q42656); experiment: Counterscreen for Glucocerebrosidase Inhibitors: qHTS Assay for Coffee Bean alpha-Galactosidase at pH 5.9 (AID 998); conditions: coffee bean alpha-galactosidase enzyme assay; series mostly up to 76.9 µM
Sequence of Alpha-galactosidase (Coffea arabica) (Q42656 whole entry, looked up): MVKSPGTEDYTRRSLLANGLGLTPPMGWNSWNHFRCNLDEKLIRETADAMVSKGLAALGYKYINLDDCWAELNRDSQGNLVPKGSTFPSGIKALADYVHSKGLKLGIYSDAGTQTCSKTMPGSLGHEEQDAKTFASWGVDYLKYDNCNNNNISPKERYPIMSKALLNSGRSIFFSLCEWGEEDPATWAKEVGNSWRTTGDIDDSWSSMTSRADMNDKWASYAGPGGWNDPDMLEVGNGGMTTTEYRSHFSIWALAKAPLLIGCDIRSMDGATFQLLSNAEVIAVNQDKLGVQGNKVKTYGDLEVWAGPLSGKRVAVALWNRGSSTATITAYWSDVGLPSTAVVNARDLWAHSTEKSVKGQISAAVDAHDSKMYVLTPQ
Summary of the method: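 Green coffee bean enzyme (2 nM) with 4-methylumbelliferyl alpha-D-galactopyranoside (80 uM) in 50 mM citric acid, 0.005% Tween-20, pH 5.9, 20 min at room temperature; compounds 0.7 nM–77 uM. Stopped at pH 10, fluorescence Ex365/Em440; Hill-fit AC50.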

[20] = measured here: cell count channel max response
[21] = measured here: lipid channel max response

With c1ccc2c(c1)[I+]c1ccccc1-2 the outcome [1] was “inactive”, the Potency [2] was 0.1 µM (active) and the Potency [3] was 0.0708 µM (active).
In the case of NC(=O)CI, the outcome [1] was “inactive”, the Potency [4] was “inactive” and the Potency [5] was “inactive”. For the same compound, the Potency [6] was “inactive”, the Potency [2] was “inactive” and the Potency [3] was “inactive”.
With C=CCN1CC[C@]23c4c5ccc(O)c4O[C@@H]2/C(=N/N=C2\CC[C@@]4(O)C6Cc7ccc(O)c8c7[C@@]4(CCN6CC=C)[C@@H]2O8)CC[C@@]3(O)C1C5 the Potency [4] was “inactive”, the Potency [5] was “inactive” and the Potency [6] was “inactive”. The Potency [2] was 2.51 µM (active) and the Potency [3] was 3.16 µM (active).
For C[C@H](N)CN1CCc2ccc(Br)cc21, the outcome [1] was “inactive”, the Potency [4] was “inactive” and the Potency [5] was “inactive”. For the same compound, the Potency [2] was 8.91 µM (active) and the Potency [3] was 1.26 µM (active).
In the case of O=C1CCO1, the Potency [7] was “inactive”, the Potency [8] was “inactive” and the Potency [9] was “inactive”. For the same compound, the Potency [10] was “inactive”, the Potency [11] was “inactive” and the Potency [12] was “inactive”. For the same compound, the Potency [13] was “inactive”, the Potency [14] was “inactive” and the Potency [15] was “inactive”. The Potency [16] was “inactive”, the activity change, negative = inhibition [17] was 5.6% (inactive) and the max response [17, 20] was 8.02%. The max response [17, 21] was 16.6%.
With CN1CC[C@@]2(C)c3cc(O)ccc3N(C)C12 (some centres undefined) the activity change, negative = inhibition [17] was 0.587% (inactive), the max response [17, 20] was -12.4% and the max response [17, 21] was -11.4%. For the same compound, the Potency [5] was “inactive”, the Potency [6] was “inactive” and the Potency [2] was 12.6 µM (active). The Potency [3] was 11.2 µM (active).
In the case of Cc1c2ccncc2c(C)c2c1[nH]c1ccccc12, the outcome [1] was “inactive”, the outcome [18] was “inactive” and the outcome [19] was “inactive”. For the same compound, the Potency [4] was 3.16 µM (active), the Potency [5] was “inactive” and the Potency [6] was 2.82 µM (active). The Potency [2] was 0.794 µM (active) and the Potency [3] was 0.398 µM (active).
In the case of CC(N)c1cccc(Cl)c1Cl (centres undefined), the Potency [4] was “inactive”, the Potency [5] was “inactive” and the Potency [6] was “inactive”. For the same compound, the Potency [3] was 11.2 µM (active).
With CC(C)(C)c1cc(C=C(C#N)C#N)cc(C(C)(C)C)c1O the outcome [1] was “inactive”, the Potency [5] was “inactive” and the Potency [6] was “inactive”. For the same compound, the Potency [2] was 1.12 µM (active) and the Potency [3] was 0.891 µM (active).
For NC(Cc1ccc(N(CCCl)CCCl)cc1)C(=O)O (centres undefined), the activity change, negative = inhibition [17] was 5.85% (inactive), the max response [17, 20] was 17.5% and the max response [17, 21] was 28.4%. For the same compound, the Potency [4] was “inactive”, the Potency [5] was “inactive” and the Potency [6] was “inactive”. For the same compound, the Potency [2] was 10 µM (active) and the Potency [3] was 11.2 µM (active).
